Bioassay records from PubChem.
HIV RNase H inh-1 = HIV-1 RT RNase H inhibitors, primary screen, biochemical, fluorescence | RT-RNase H RNA/DNA duplex cleavage | inhibition, % at 10 µM | 1.9% of 65,000 active; in the data active = inhibition above about 50%
RmlC RmlD mix = RmlC and RmlD coupled enzyme inhibitors, primary screen, biochemical, 384-well, compound mixtures, retest; 0.39% of 110,000 active; inhibition, % at 5.5 µM; RmlC/RmlD coupled enzyme inhibition, 384-well mixture HTS; in the data active = inhibition above about 30%, passing the limit was not always enough; inconclusive = no clear call, values can overlap the other calls
HIV RNase H inh-2 = HIV-1 RT RNase H inhibitors, retest, confirmation, biochemical; shares compounds with HIV RNase H inh-1; AID 651, 2007; Recombinant RT RNase H, fluorescent RNA/DNA duplex cleavage; inhibition, % at 10 µM; 39% of 1,000 active; in the data active = inhibition above about 48%; inconclusive = no clear call, values can overlap the other calls
Numbers without * were called inactive. Shown is part of a subset that was picked to be rich in hits.

How did COC(=O)c1ccc(OC)c(CSc2nnc(-c3ccc(C)cc3)o2)c1 do in these assays?
HIV RNase H inh-1: 66*; HIV RNase H inh-2: 48

Results for Cc1ccc(-c2nnc(SCC(=O)Nc3ccc(S(=O)(=O)N4CCCCCC4)cc3)o2)cc1 ?
HIV RNase H inh-1: 65*; RmlC RmlD mix: 11; HIV RNase H inh-2: inconclusive

Results for C#Cc1ccc2c(c1)COc1c3ccccc3nn1-2 ?
RmlC RmlD mix: 4

Results for Cc1ccc(-c2nc3cc(N)ccc3o2)cc1 ?
HIV RNase H inh-1: -10

Results for COCCN(C(=O)CCC(=O)Nc1ccccn1)C(C(=O)NC1CCCC1)c1ccc(OC)cc1 (stereo not drawn) ?
HIV RNase H inh-1: 0; RmlC RmlD mix: 7

How did CC1CN(S(=O)(=O)c2cccc(-c3cn4cccnc4n3)c2)CC(C)O1 (stereo not drawn) do in these assays?
HIV RNase H inh-1: 0

How did CCOC(=O)c1nnn(CC(=O)N2N=C(c3ccc(Cl)cc3)CC2c2ccccc2)c1C(=O)OCC (stereo not drawn) do in these assays?
RmlC RmlD mix: 11

Results for CC(OC(=O)c1cccc(NS(C)(=O)=O)c1)C(=O)Nc1ccc(N2CCOCC2)cc1 (stereo not drawn) ?
HIV RNase H inh-1: 11; RmlC RmlD mix: -15

What do the screens show for `Cc1ccc(S(=O)(=O)Nc2cc(Cl)c(O)cc2C)cc1`?
RmlC RmlD mix: -15

Results for Cc1ccc(S(=O)(=O)NCC(=O)OC(C)C(=O)Nc2ncc(Cl)cc2Cl)cc1 (stereo not drawn) ?
RmlC RmlD mix: -5

What do the screens show for `COC(=O)c1ccc2c(c1)N(Cc1nc(-c3ccc(Cl)cc3)oc1C)C(=O)C1CCCN21` (stereo not drawn)?
HIV RNase H inh-1: 78*; HIV RNase H inh-2: 96*

What do the screens show for `C=CCn1c(SCC(=O)Nc2nccs2)nnc1-c1cc2cccc(OC)c2o1`?
HIV RNase H inh-1: 53*; RmlC RmlD mix: 12

How did O=C1C2C(C(=O)N1c1ccncc1)C1C=CC2C12CC2 (stereo not drawn) do in these assays?
HIV RNase H inh-1: 74*; RmlC RmlD mix: -8; HIV RNase H inh-2: 29

Results for O=C(c1ccco1)N1CCN(CC(O)Cn2c3ccccc3c3ccccc32)CC1 (stereo not drawn) ?
HIV RNase H inh-1: -2; RmlC RmlD mix: 7

What do the screens show for `O=C(CN1CCCN(S(=O)(=O)c2ccc(Br)cc2)CC1)Nc1ccc2c(c1)OCO2`?
HIV RNase H inh-1: -19; RmlC RmlD mix: 15

What do the screens show for `Cc1oc(C(=O)O)cc1CSCc1ccoc1C(=O)O`?
HIV RNase H inh-1: 24; RmlC RmlD mix: 5

What do the screens show for `Cc1cc(NC(=O)CSc2ccccc2)no1`?
HIV RNase H inh-1: -9; RmlC RmlD mix: -11

Results for CC(C)NC(=O)c1cc(=O)n(C)c(=O)n1C ?
HIV RNase H inh-1: -3; RmlC RmlD mix: -14

Results for CCCn1c(=O)c(C(=O)NCc2ccncc2)c(O)c2ccccc21 ?
HIV RNase H inh-1: -30; RmlC RmlD mix: 4

What do the screens show for `c1ccc(-c2nnc3sc(-c4csc5c4CCCC5)nn23)cc1`?
HIV RNase H inh-1: 69*; RmlC RmlD mix: 0; HIV RNase H inh-2: inconclusive

What do the screens show for `Cc1ccc(C)c(NC(=O)CS(=O)(=O)c2cn(C)c3ccccc23)c1`?
RmlC RmlD mix: 3

How did O=C(O)/C=C/c1ccc(O)c(O)c1 do in these assays?
HIV RNase H inh-1: 74*; RmlC RmlD mix: 12; HIV RNase H inh-2: 76*

Results for CC(C)=CCc1cc([C@@H]2CC(=O)c3ccc(O)c(CC=C(C)C)c3O2)ccc1O ?
RmlC RmlD mix: -7

What do the screens show for `C[C@H](NC(=O)c1nc[nH]c1C(=O)N1CCc2ccccc2C1)C(=O)OCc1ccccc1`?
RmlC RmlD mix: 13

What do the screens show for `c1ccc2c(c1)nc1n2C2(N3CCOCC3)CCCC2C1N1CCOCC1` (stereo not drawn)?
HIV RNase H inh-1: -17

How did CC(Sc1ccc(Cl)cc1)C(=O)Nc1ccc(S(=O)(=O)N2CCOCC2)cc1 (stereo not drawn) do in these assays?
RmlC RmlD mix: -9

What do the screens show for `CN1CCN(C(=O)CN(CCc2ccccc2)S(C)(=O)=O)CC1`?
RmlC RmlD mix: -20

Results for Cc1cc(NS(=O)(=O)c2ccc(NC(=O)Cc3cccs3)cc2)no1 ?
HIV RNase H inh-1: -7; RmlC RmlD mix: 8

How did CCCc1cc(=O)oc2c(CN3CCCC3)c(O)c(Cl)cc12 do in these assays?
HIV RNase H inh-1: 2; RmlC RmlD mix: 59*

How did COc1cccc(C2CC(=O)N3CN(c4ccccc4F)CSC3=C2C#N)c1 (stereo not drawn) do in these assays?
HIV RNase H inh-1: 76*; RmlC RmlD mix: -11; HIV RNase H inh-2: 12

What do the screens show for `CC(=O)Oc1cc2oc(=O)cc(C)c2cc1OC(C)=O`?
HIV RNase H inh-1: -5; RmlC RmlD mix: inactive

Results for O=C(O/N=C/C1=C(Cl)c2ccccc2CC1)c1ccc(F)cc1 ?
RmlC RmlD mix: 5

What do the screens show for `Cc1ccc(C)c(SCC(=O)OCC(=O)c2ccco2)c1`?
HIV RNase H inh-1: -22; RmlC RmlD mix: 5

Results for O=C(NNC(=O)C1CCCCC1)C(=O)NC1CCCCC1 ?
RmlC RmlD mix: -25

Results for CCOC(=O)c1c(C)oc2c1c(C(c1ccncc1)N1CCOCC1)c(O)c1ccccc12 (stereo not drawn) ?
HIV RNase H inh-1: 68*; RmlC RmlD mix: 9; HIV RNase H inh-2: 6

What do the screens show for `CCn1c(=NC(=O)c2ccc(N3C(=O)CCC3=O)cc2)sc2c(OC)ccc(OC)c21`?
HIV RNase H inh-1: 56*; RmlC RmlD mix: -16; HIV RNase H inh-2: inconclusive

How did COc1cccc(OC)c1-c1nn2c(-c3cc(-c4ccccc4)n[nH]3)nnc2s1 do in these assays?
HIV RNase H inh-1: 89*; RmlC RmlD mix: -5; HIV RNase H inh-2: 66*

How did Cc1ccc(-n2sc3ccccc3c2=O)cc1S(=O)(=O)N1CCCCC1 do in these assays?
HIV RNase H inh-1: 96*; RmlC RmlD mix: 31; HIV RNase H inh-2: 48*

What do the screens show for `N#Cc1c(C(F)(F)F)cc(-c2ccccc2)[nH]c1=O`?
RmlC RmlD mix: 28

What do the screens show for `O=C(/N=C1\NC(=O)C(F)(C(F)(F)F)S1)NC1CCCCC1` (stereo not drawn)?
HIV RNase H inh-1: 87*; RmlC RmlD mix: -14; HIV RNase H inh-2: 30

Results for CCC(C)(C)n1nnnc1CN1CCc2ccccc21 ?
RmlC RmlD mix: 23

How did C[C@@H](O)C1NC(=O)[C@H](CCCCN)NC(=O)c2cc([N+](=O)[O-])cc(I)c2OCC[C@@H](C(N)=O)NC1=O (stereo partly drawn) do in these assays?
RmlC RmlD mix: -4

What do the screens show for `COc1ccccc1-c1cc(C(=O)N2CCN(c3ccccc3OC)CC2)no1`?
HIV RNase H inh-1: 78*; RmlC RmlD mix: 7; HIV RNase H inh-2: 47

Results for Oc1ccc2c(c1)C1CCCC1(N1CCOCC1)O2 (stereo not drawn) ?
HIV RNase H inh-1: 68*; RmlC RmlD mix: 9; HIV RNase H inh-2: 33

How did COc1cccc(C2CC(=O)N3CN(c4cccc(Cl)c4C)CSC3=C2C#N)c1OC (stereo not drawn) do in these assays?
HIV RNase H inh-1: 25; RmlC RmlD mix: -7

Results for CC(C)N(CCc1ccncc1)C(=O)Nc1ccc(Cl)c(Cl)c1 ?
HIV RNase H inh-1: -21; RmlC RmlD mix: -12

Results for CCCC(=O)Nc1sc2c(c1C#N)CCCC2 ?
HIV RNase H inh-1: 6; RmlC RmlD mix: -4

Results for c1ccc(-c2nnc3sc(-c4ccncc4)nn23)cc1 ?
HIV RNase H inh-1: 27; RmlC RmlD mix: -7
